Assay [1] is described as follows: Nuclear factor erythroid 2-related factor 2/antioxidant responsive element (Nrf2/ARE) small molecule agonists: qHTS cell viability counter screen in human keratinocytes (AID 1919968; active means well fitted curve in the direction sought with a large enough effect in the repeat runs; an effect the other way counts as inactive or inconclusive; further: nearly all actives have a fitted effect of over 55% in size). Summed up:
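Viability counter-screen: KeratinoSens reporter cells, DMSO-delivered compounds, 23 h at 37 C, CellTiter-Fluor fluorescence.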

A short description of assay [2]: Nuclear factor erythroid 2-related factor 2/antioxidant responsive element (Nrf2/ARE) small molecule agonists: luciferase reporter gene qHTS assay in human keratinocytes (AID 1919969). Further: nearly all actives have a fitted effect of over 35% in size. Further: potency means the concentration at half of the fitted maximal effect.
In assay [3] the target is Gonadotropin-releasing hormone receptor (Homo sapiens) (UniProt P30968). As to the kind of experiment: Human gonadotropin-releasing hormone receptor (GnRHR) small molecule agonists, calcium flux assay in GnRHR-HEK293 cells (AID 1920063). Further: nearly all actives have a fitted effect of over 35% in size. The procedure, abridged: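 Tox21-format agonist screen using human GnRHR-expressing HEK293 cells and a fluorescent calcium dye; kinetic 3-min fluorescence reading after compound addition, 15-point concentration series run in triplicate.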
(In general: Calcium flux is commonly read through the fluorescence of an indicator in the cells.)

The target in assay [4] is KiSS-1 receptor (Homo sapiens) (UniProt Q969F8). Put plainly: Human kisspeptin (KISS1R) small molecule agonists, calcium flux assay in KISS1R-HEK293 cells (AID 1920064; active means well fitted curve in the direction sought with a large enough effect in the repeat runs; an effect the other way counts as inactive or inconclusive). The procedure, abridged: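 Intracellular calcium mobilization in KISS1R-HEK293 cells was recorded by fluorescence (Ex/Em 480/540) for 3 min following compound addition to cells pre-loaded 1 h with calcium dye.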

The nature of assay [5]: G protein-coupled receptor (GPCR) small molecule agonists, calcium flux assay: HEK293 wild type cell line counter screen (AID 1920065). Summed up: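 In this agonist-mode screen, ATP is the positive control and DMSO the vehicle. Cells grow 18 h before a 1 h dye incubation at 37 C; signal is taken at Ex/Em 480/540 over 3 min.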
A short description of assay [6]: p53 small molecule agonists, cell-based qHTS assay with human liver microsomes (AID 1963577). Summed up: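 Compounds act here after metabolic activation: human liver microsomes and NADPH, both at 0.5 mg/mL final, were co-added to p53RE-bla cells. Incubation ran 16 h at 37 C, followed by LiveBLAzer detection.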
A general note: Quantitative high-throughput screening tests each substance at several concentrations.

Assay [7] can be described thus: p53 small molecule agonists, cell-based qHTS assay with rat liver microsomes (AID 1963578). The procedure, abridged: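 Read-out is beta-lactamase reporter fluorescence (LiveBLAzer, 2 h, room temperature, dark) in p53RE-bla cells treated 16 h at 37 C with compound, rat liver microsomes and NADPH, both 0.5 mg/mL final.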
The nature of assay [8]: p53 small molecule agonists, cell-based qHTS assay with human liver microsomes: qHTS cell viability counter screen (AID 1963579). Further: nearly all actives have a fitted effect of over 45% in size. Summed up: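 Cells carrying the p53 response-element beta-lactamase reporter are treated for 16 h at 37 C with test compounds in the presence of human liver microsomes and NADPH (both 0.5 mg/mL final); ATP-based CellTiter-Glo luminescence then reports viability.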

A short description of assay [9]: p53 small molecule agonists, cell-based qHTS assay with rat liver microsomes: qHTS cell viability counter screen (AID 1963580). Further: nearly all actives have a fitted effect of over 45% in size. Summed up: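 Intracellular ATP, by CellTiter-Glo luminescence, defines viability. HCT-116 p53RE-bla cells, 4,000 per well, were compound-treated in the presence of rat liver microsomes and NADPH for 16 h at 37 C.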
Assay [10] in a line: p53 small molecule agonists, cell-based qHTS assay: qHTS cell viability counter screen (AID 1963581). Further: nearly all actives have a fitted effect of over 45% in size. The procedure, abridged:
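Compounds are pinned onto HCT-116 p53RE-bla cells and left 16 h at 37 C. Following the reporter FRET read, ATP is quantified by CellTiter-Glo luminescence after 30 min at room temperature.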

Assay [11] can be described thus: p53 small molecule agonists, cell-based qHTS assay (AID 1963582; active means well fitted activation curve with a large enough effect in the signal ratio in the repeat runs, not every such curve was filed as active; the % refers to the signal ratio). The procedure, abridged: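 Agonist activity was scored from beta-lactamase FRET fluorescence in p53RE-bla cells treated 16 h at 37 C with compounds in DMSO, substrate incubation being 2 h at room temperature.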
In assay [12] the target is 5-hydroxytryptamine receptor 2A (Homo sapiens) (UniProt P28223). As to the kind of experiment: 5-hydroxytryptamine receptor 2A (HTR2A) small molecule antagonists, cell-based qHTS assay (AID 1963586). Further: nearly all actives have a fitted effect of over 45% in size. Summed up:
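Antagonist-mode intracellular calcium assay: DOI (4 nM) added after 5 min compound pre-incubation at room temperature to dye-loaded HTR2A-CHO cells. Fluorescence followed for 3 min, sampled every second.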

Assay [13] has the same target. As to the kind of experiment: 5-hydroxytryptamine receptor 2A (HTR2A) small molecule agonists, cell-based qHTS assay (AID 1963587). Further: nearly all actives have a fitted effect of over 30% in size. Summed up: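 Kinetic calcium-flux fluorescence (2 min, 1 sec intervals) after compound addition in agonist mode. HTR2A-CHO cells were cultured 18 h, then dye-loaded 1 h at 37 C.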
The target of assay [14] is Muscarinic acetylcholine receptor M1 (Homo sapiens) (UniProt P11229). As to the kind of experiment: Cholinergic receptor muscarinic 1 (CHRM1) small molecule antagonists, cell-based qHTS assay (AID 1963588). Further: nearly all actives have a fitted effect of over 40% in size. Summed up:
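CHRM1-CHO calcium-flux assay, antagonist mode. Cells were seeded 18 h, dye-loaded 1 h at 37 C and given compound for 5 min at RT, then acetylcholine was added at 50nM. FDSS fluorescence was read 3 min; 15 concentrations, three runs.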

For assay [15] the target is unchanged. As to the kind of experiment: Cholinergic receptor muscarinic 1 (CHRM1) small molecule agonists, cell-based qHTS assay (AID 1963589). Further: nearly all actives have a fitted effect of over 35% in size. The procedure, abridged: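 Stable CHRM1-CHO cells (human receptor) were incubated 18 h, dye-loaded for 1 h at 37 C and exposed to test compounds for agonist activity, with calcium-dependent fluorescence followed kinetically.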

A short description of assay [16]: cAMP Responsive Elements (CRE) small molecule agonists, cell-based qHTS assay (AID 1963590). The procedure, abridged:
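FRET-based beta-lactamase readout (LiveBLAzer B/G, 2 h RT) quantified CRE activation in HEK 293T CRE-bla cells after 3 h treatment with DMSO-dissolved compounds.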

The nature of assay [17]: cAMP Responsive Elements (CRE) small molecule antagonists, cell-based qHTS assay (AID 1963591; active means well fitted inhibition curve with a large enough effect in the signal ratio in the repeat runs, not every such curve was filed as active; the % refers to the signal ratio). Summed up: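 qHTS in CRE-bla HEK 293T cells: compound in DMSO, then 0.25 uM NKH477 (final), 3 h at 37 °C/5% CO2; beta-lactamase FRET read-out after 2 h substrate incubation.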
The target of assay [18] is Beta-2 adrenergic receptor (Homo sapiens) (UniProt P07550). As to the kind of experiment: Adrenergic beta2 receptor (ADRB2) small molecule antagonists, cell-based qHTS assay (AID 1963592). Further: nearly all actives have a fitted effect of over 50% in size. Further: potency means the concentration at half of the fitted maximal effect. Summed up:
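Cells (CHO, stable ADRB2 overexpression) incubated 18-20hr at 37C; compounds added from DMSO; agonist mix (1nM isoproterenol, 100uM IBMX, 25uM Ro-20-1724) added; 0.5hr RT; d2-cAMP and anti-cAMP-cryptate added; 1hr RT; 665/615 nm read.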

Assay [19] deals with D(2) dopamine receptor (Homo sapiens) (UniProt P14416). As to the kind of experiment: Dopamine D2 receptor (DRD2) small molecule agonists, cell-based qHTS assay (AID 1963594). Further: nearly all actives have a fitted effect of over 35% in size. Summed up:
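cAMP accumulation in DRD2-HEK293 cells measured by HTRF after 1 h detection; compounds added 10 min before NKH477 (200nM […]) forskolin-analogue stimulation, 30 min at room temperature, with Ro20-1724 present at 0.1 mM final.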

Assay [20] has the same target. Put plainly: Dopamine D2 receptor (DRD2) small molecule antagonists, cell-based qHTS assay (AID 1963595; active means well fitted inhibition curve with a large enough effect in the signal ratio in the repeat runs, with a control signal flat; the % refers to the signal ratio). The procedure, abridged: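 Antagonism was scored as restored cAMP in HEK293-DRD2 cells. These cells were stimulated with 200 nM NKH477 and 12 nM quinpirole for 30 min at room temperature, in the presence of 0.1 mM Ro20-1724.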

Several values for one entry are separate records, joined by “and”; a condition that tells them apart may be missing. Equal values may be shown once. Results filed as inconclusive are left out. Some structures have more than one record in an assay (separate samples or runs), and their calls can disagree. Activity calls are given as the source filed them. Unless noted, the call rests on the fitted dose curve.

Gonadotropin-releasing hormone receptor (Homo sapiens), sequence (P30968 whole entry, looked up): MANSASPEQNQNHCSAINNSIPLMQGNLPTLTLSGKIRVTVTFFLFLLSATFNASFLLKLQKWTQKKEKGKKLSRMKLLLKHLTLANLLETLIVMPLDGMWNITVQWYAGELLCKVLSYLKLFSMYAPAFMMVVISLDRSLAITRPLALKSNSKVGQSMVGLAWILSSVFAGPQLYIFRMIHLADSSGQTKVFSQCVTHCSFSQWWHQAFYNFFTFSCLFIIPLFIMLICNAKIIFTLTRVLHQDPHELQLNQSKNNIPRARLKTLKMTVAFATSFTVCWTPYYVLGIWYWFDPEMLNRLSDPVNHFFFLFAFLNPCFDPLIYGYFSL
Beta-2 adrenergic receptor (Homo sapiens), sequence (P07550 whole entry, looked up): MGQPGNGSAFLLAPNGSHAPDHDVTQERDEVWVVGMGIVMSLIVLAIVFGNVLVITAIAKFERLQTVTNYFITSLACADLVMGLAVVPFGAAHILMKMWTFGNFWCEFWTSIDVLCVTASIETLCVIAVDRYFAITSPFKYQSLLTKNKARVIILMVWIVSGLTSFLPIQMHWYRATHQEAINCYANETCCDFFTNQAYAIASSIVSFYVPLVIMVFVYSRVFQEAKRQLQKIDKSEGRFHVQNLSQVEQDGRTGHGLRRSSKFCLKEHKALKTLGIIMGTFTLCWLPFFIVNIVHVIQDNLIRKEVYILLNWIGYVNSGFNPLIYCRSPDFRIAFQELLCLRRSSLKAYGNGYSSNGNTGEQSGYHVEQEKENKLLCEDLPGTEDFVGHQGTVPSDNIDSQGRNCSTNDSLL
KiSS-1 receptor (Homo sapiens), sequence (Q969F8 whole entry, looked up): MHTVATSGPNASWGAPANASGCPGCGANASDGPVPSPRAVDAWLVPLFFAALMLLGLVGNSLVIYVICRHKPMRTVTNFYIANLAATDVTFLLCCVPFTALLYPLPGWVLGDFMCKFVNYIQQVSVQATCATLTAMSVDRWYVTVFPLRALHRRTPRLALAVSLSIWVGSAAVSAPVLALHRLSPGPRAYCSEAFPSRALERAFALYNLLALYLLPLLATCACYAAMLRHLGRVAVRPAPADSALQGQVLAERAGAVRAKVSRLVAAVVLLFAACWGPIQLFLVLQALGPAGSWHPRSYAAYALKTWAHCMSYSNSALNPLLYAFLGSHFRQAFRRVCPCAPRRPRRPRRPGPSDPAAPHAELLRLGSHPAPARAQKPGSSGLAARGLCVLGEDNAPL
D(2) dopamine receptor (Homo sapiens), sequence (P14416 whole entry, looked up): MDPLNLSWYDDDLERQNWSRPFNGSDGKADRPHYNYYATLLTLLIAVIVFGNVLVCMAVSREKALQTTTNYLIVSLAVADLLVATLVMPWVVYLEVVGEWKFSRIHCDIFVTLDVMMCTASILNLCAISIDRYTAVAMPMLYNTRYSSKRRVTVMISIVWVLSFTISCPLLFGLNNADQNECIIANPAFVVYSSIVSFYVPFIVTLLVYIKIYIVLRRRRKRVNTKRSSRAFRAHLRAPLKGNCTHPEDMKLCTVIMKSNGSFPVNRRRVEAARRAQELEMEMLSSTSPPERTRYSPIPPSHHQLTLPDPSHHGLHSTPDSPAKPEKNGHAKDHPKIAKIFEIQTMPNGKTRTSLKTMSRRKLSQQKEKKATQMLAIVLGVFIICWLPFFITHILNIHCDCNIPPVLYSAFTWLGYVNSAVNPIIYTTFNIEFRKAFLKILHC
5-hydroxytryptamine receptor 2A (Homo sapiens), sequence (P28223 whole entry, looked up): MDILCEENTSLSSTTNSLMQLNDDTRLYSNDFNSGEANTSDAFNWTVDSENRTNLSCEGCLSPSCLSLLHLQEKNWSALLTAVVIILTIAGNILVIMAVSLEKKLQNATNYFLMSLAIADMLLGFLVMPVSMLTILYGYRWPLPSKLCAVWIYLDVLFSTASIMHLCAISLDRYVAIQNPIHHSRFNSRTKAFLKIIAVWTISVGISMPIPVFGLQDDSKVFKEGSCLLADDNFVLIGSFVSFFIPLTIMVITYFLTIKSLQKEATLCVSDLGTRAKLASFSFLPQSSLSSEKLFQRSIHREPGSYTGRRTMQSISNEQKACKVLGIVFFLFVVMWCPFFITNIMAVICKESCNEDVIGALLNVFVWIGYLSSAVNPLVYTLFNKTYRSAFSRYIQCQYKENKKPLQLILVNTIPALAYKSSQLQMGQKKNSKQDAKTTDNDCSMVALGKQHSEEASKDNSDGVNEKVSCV
Muscarinic acetylcholine receptor M1 (Homo sapiens), sequence (P11229 whole entry, looked up): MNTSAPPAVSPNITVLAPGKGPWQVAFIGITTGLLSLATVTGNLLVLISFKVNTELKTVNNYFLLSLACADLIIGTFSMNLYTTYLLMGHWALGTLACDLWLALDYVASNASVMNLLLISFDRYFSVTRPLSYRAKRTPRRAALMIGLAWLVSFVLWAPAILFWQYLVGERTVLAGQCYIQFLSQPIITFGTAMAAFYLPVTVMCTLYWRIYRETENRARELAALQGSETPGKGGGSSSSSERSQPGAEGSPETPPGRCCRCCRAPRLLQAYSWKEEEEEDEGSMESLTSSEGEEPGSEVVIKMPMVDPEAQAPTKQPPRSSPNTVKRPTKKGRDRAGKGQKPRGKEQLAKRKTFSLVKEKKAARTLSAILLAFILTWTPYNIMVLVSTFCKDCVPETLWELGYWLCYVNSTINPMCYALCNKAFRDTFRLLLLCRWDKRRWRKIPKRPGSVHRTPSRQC

In the case of `CC1=C(C)S(=O)(=O)CCS1(=O)=O`, the Potency entry in assay [1], in [3], in assay [4], in assay [5], in assay [6] and in assay [7] was “inactive” throughout. Further, the Potency result in assay [8], in assay [9], in [10], in assay [11], in [12] and in [13] was “inactive” each time. Further, the Potency result in assay [14], in assay [15], in [16], in [17], in assay [19] and in assay [20] was “inactive” each time. Moreover, the Potency in assay [2] was 6.73 µM (active) and 8.63 µM (active); in [18], “inactive and 13.7 µM (active)”.

For the compound `CCCCC(CC)COC(=O)CS` (centres undefined), the Potency result in assay [1], in assay [2], in assay [3], in assay [4], in assay [5] and in [6] was “inactive” each time. In addition, the Potency result in [7], in assay [8], in [9], in [10], in assay [11] and in [12] was “inactive” in each case. Further, the Potency entry in assay [13], in assay [14], in assay [15], in assay [16], in assay [17] and in assay [18] was “inactive” throughout. Also, the Potency entry in assay [20] is “inactive”.

As to `CCNc1ccccc1`, the Potency result in assay [1], in [2], in assay [3], in assay [4], in assay [5] and in [6] was “inactive” throughout. Moreover, the Potency entry in [7], in assay [8], in assay [9], in [10], in [11] and in assay [12] was “inactive” each time. The Potency result in [13], in [14], in [15], in assay [16], in [17] and in assay [18] was “inactive” each time. The Potency result in [19] and in assay [20] was “inactive” throughout.

For `O=C1CCCC1`, the Potency result in [1], in assay [2], in assay [3], in assay [4], in assay [5] and in assay [6] was “inactive” throughout. The Potency entry in [7], in [8], in assay [9], in assay [10], in assay [11] and in [12] was “inactive” in each case. Also, the Potency result in assay [13], in assay [14], in assay [15], in assay [16], in assay [17] and in assay [18] was “inactive” throughout. Besides, the Potency entry in assay [19] and in assay [20] was “inactive” each time.

As for `CCOCCOCCO`, the Potency result in assay [1], in assay [2], in [3], in [4], in [5] and in assay [6] was “inactive” in each case. In addition, the Potency result in assay [7], in assay [8], in [9], in [10], in assay [11] and in assay [12] was “inactive” throughout. Moreover, the Potency entry in assay [13], in [14], in assay [15], in assay [16], in assay [17] and in assay [18] was “inactive” in each case. Moreover, the Potency entry in [19] and in [20] was “inactive” in each case.

For `COCCCN`, the Potency entry in [1], in assay [2], in [3], in assay [4], in [5] and in assay [6] was “inactive” each time. For the same compound, the Potency entry in assay [7], in [8], in assay [9], in [10], in assay [11] and in [12] was “inactive” each time. Also, the Potency result in [13], in assay [14], in assay [15], in assay [16], in [17] and in [18] was “inactive” in each case. In addition, the Potency result in assay [19] and in assay [20] was “inactive” each time.

`c1ccc2c(c1)[nH]c1ccccc12`: the Potency result in [1], in assay [2], in [3], in [4], in [5] and in assay [6] was “inactive” in each case. Besides, the Potency result in [7], in assay [8], in assay [9], in assay [10], in assay [11] and in assay [12] was “inactive” each time. Also, the Potency entry in assay [13], in assay [14], in assay [15], in assay [16], in [17] and in assay [18] was “inactive” throughout. The Potency result in assay [19] and in [20] was “inactive” each time.

The record behind these values is PubChem BioAssay (Tox21).
